Source: paper PMC6925144, “A prospective compound screening contest identified broader inhibitors for Sirtuin 1” (Scientific Reports, 2019)
The full ranking holds about 3,200 compounds; the median of “TSA(without NAD+) / Primary screening (TSA) / delta Tm (K)” is about -0.07, and the highest 2% start at about 0.37. The full list was thinned out, with the highest values kept by preference.

Biological target: NAD-dependent deacetylase Sirtuin 1 (human, UniProt Q96EB6)
Experiment: primary screen, delta tm
Set-up: single well (n = 1)
Conditions: 10 µM
How it was run: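 Thermal shift of Sirtuin 1 measured without NAD+, compound at 10 µM (n = 1); value is ΔTm, with hits defined as ΔTm > 0.45 K or < −1.5 K. Hits retested at 5, 10, 20 µM (n = 4) and counterscreened on bovine carbonic anhydrase and ABL1 SH2 domain.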

Sequence of NAD-dependent deacetylase Sirtuin 1 (Q96EB6 2-747 limits assumed): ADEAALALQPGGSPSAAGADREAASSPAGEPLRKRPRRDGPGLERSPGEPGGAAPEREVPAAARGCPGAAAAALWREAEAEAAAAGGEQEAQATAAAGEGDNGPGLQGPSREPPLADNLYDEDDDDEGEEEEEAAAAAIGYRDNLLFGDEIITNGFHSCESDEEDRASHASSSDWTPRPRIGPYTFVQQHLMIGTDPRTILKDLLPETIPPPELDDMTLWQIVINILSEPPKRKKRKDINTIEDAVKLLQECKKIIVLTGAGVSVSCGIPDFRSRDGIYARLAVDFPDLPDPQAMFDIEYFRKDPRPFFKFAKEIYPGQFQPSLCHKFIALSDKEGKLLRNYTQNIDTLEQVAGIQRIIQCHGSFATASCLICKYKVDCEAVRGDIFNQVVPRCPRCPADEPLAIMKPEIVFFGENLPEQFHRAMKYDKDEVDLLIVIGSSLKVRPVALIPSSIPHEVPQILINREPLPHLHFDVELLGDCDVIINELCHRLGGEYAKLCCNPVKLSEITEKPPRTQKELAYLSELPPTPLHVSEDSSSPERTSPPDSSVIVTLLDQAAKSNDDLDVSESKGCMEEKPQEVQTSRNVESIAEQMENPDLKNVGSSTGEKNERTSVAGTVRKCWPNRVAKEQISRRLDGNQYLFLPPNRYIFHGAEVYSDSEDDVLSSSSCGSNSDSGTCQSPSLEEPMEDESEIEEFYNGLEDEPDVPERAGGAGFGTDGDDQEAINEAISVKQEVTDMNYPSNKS

SMILES | TSA(without NAD+) / Primary screening (TSA) / delta Tm (K)
O=C1NC(=S)N/C1=C\c1cc(Br)ccc1O | -0.23
Oc1cccc2c1Cc1c-2nc2ccc(Cl)cc2c1-c1ccccc1Cl | 0.38
O=C(c1cnc2ccccc2n1)N1CCCC1c1nc2ccccc2s1 (stereo not drawn) | -0.04
COc1ccc(NC(=O)C2=COCCO2)cc1Cc1ccccc1 | 0.45
CC(=O)c1ccc(NC(=O)C(C)OC(=O)c2cccc(S(=O)(=O)NC(C)C34CC5CC(CC(C5)C3)C4)c2)cc1 (stereo not drawn) | 0.35
O=C(CC12CC3CC(CC(C3)C1)C2)NCC(=O)Nc1ccc(Sc2nc3ccccc3[nH]2)cc1 | 0.18
CCCCOC(=O)c1ccc(NC(=O)COC(=O)CNC(=O)C23CC4CC(CC(C4)C2)C3)cc1 | 0.48
CCOc1cc(/C=N/NC(=O)c2cc3c(s2)CCCC3)ccc1OCC(=O)Nc1cccc(C(F)(F)F)c1 | 5.11
Cc1cccc(Nc2nnc(SCC(=O)Nc3ccc(C(N)=O)cc3)s2)c1 | -0.04
CCSCCOC(=O)c1ccc2[nH]c(C(F)F)nc2c1 | -0.04
CSc1cccc(NC(=O)c2cccc(S(=O)(=O)N(C)c3ccc(C)cc3)c2)c1 | 0.35
Cc1ccc(N(C)S(=O)(=O)c2cccc(C(N)=O)c2)cc1 | -0.11
O=C(NN/C=C1/C(=O)N(c2cccc(C(F)(F)F)c2)C(=O)c2ccccc21)c1cccc(S(=O)(=O)Nc2ccccc2Cl)c1 | 1.45
COc1ccc(CN2C(=O)/C(=C/NNC(=O)CC34CC5CC(CC(C5)C3)C4)c3ccccc3C2=O)cc1 | 0.09
N#C/C(=C\c1[nH]c2ccccc2c1Cl)C(N)=O | -0.13
O=C1CCCN1C(=O)Cn1cnc2cc(Cl)ccc2c1=O | -0.11
CCCNC(=O)Nc1ccc(OC)cc1 | -0.12
O=C(NCC1CCCO1)Nc1ccc(NC(=O)c2ccccn2)cc1 (stereo not drawn) | 0.07
COc1ccc(N(C)S(=O)(=O)c2cccc(C(=O)Nc3ccc(Br)cc3F)c2)cc1 | 0.07
Cc1ccc(C2C(C(=O)c3cc4ccccc4o3)=C(O)C(=O)N2CCCN2CCOCC2)o1 (stereo not drawn) | 0.02
CCCCOc1cc(C2NC(N)=Nc3nc4ccccc4n32)ccc1OC (stereo not drawn) | -0.17
COC(=O)c1ccccc1NC(=O)Cc1c[nH]c2ccccc12 | -0.22
CC(CN1CCOCC1)NC(=O)C(Cc1ccccc1)n1cnnn1 (stereo not drawn) | -0.23
CC1(C)CC1N (stereo not drawn) | -0.22
